hgDAF-12 ag – agonists of H. glycines DAF-12 nuclear receptor | AID 687014 | activation, % at 6.8 µM | HEK293 GAL4-hgDAF12 UAS-luciferase reporter, agonist luminescence; normalized to butyrate control | actives 1.8% (n = 370,000);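 active = activation above a cutoff set at the mean of all screened compounds plus 3 SD, cut at about 10% in these data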;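 also: 0% = DMSO wells and 100% = sodium butyrate wells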
AHR activator – activators of human aryl hydrocarbon receptor; AID 2796; P35869; actives 2.5% (n = 320,000); activation, % at 5 µM; AHR-responsive luciferase reporter cells, luminescence; in the data active = activation above about 47%;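 also: 0% = vehicle wells and 100% = reference agonist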
ssDAF12 agonist – S. stercoralis DAF-12 activation, primary screen; HEK293 ssDAF-12/GRIP1 lit1-tk-luc reporter, luminescence; % of 3 µM dafachronic acid response; activation, % at 6.8 µM; actives 1% (n = 370,000);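 active = activation above the mean over all tested compounds plus 3 SD, cut at about 0.9% in these data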;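 also: 0% = DMSO-only wells and 100% = 3 µM delta7-dafachronic acid wells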
DAX1 inh-1 – blocks DAX1 repression of SF-1 activated StAR promoter. inhibition, % at 6.8 µM. HEK293T StAR-luciferase reporter, SF-1/DAX-1 repression relief. AID 652010. actives 1.1% (n = 370,000);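 active = inhibition above the mean over all tested compounds plus 3 SD, cut at about 3.6% in these data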;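 also: 0% = DAX-1 cells with DMSO and 100% = cells lacking DAX-1 with DMSO; higher inhibition means more luminescence from relief of DAX-1 repression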
hcDAF12 agonist – activators of H. contortus DAF-12 nuclear receptor. HEK293 hcDAF-12 lit1-tk-luc reporter, luminescence; 0% DMSO, 100% Δ7-dafachronic acid. actives 1.4% (n = 370,000). activation, % at 6.8 µM;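 active = activation above the mean of all tested compounds plus 3 SD, cut at about 5.5% in these data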;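 also: 100% = response to 3 µM Δ7-dafachronic acid high control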
DAX1 inh-2 – inhibits human nuclear receptor DAX1. actives 0.99% (n = 340,000). HEK293 Gal4-DAX1 luciferase reporter, luminescence. inhibition, % at 6.75 µM. AID 504766;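 active = inhibition above the mean over all tested compounds plus 3 SD, cut at about 4.2% in these data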;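 also: 0% = DAX1-transfected cells with DMSO and 100% = empty-vector control cells with DMSO; inhibition shows as a rise in luminescence from relieved DAX1 repression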
Target sequence (P51843 207-470 limits assumed): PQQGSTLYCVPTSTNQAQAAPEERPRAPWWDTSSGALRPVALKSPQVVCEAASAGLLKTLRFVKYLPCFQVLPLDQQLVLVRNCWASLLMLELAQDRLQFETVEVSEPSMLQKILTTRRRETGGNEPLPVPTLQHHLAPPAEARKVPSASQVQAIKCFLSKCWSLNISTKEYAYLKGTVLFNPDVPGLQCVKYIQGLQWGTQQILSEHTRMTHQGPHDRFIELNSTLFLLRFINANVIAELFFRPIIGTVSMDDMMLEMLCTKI
AHR act cf – human AHR activation, confirmation; human cells, AHR-responsive luciferase reporter, luminescence; shares compounds with AHR activator; actives 87% (n = 2,300); AID 2845; activation, % at 9 µM; in the data active = activation above about 49%;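 also: HepG2 hepatoma cells carrying a DRE-driven firefly luciferase reporter; 0% = vehicle wells and 100% = reference agonist wells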
PXR act counter – PXR activation, counter-screen for AHR activators; shares compounds with AHR activator; cell-based PXR reporter, luciferase luminescence; activation, % at 11.6 µM; actives 88% (n = 2,300); in the data active = activation above about 11%;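 also: human hepatoma DPX-2 cells expressing full-length human PXR; 0% = DMSO and 100% = reference agonist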
An asterisk follows results filed as active. Compounds with a hit are over-represented: about 5.7% of the library has one in this group of screens.

Cc1c(NC(=O)Nc2ccc3c(c2)OCO3)cccc1[N+](=O)[O-] was read as hgDAF-12 ag 8, AHR activator 31, ssDAF12 agonist -1, DAX1 inh-1 2, hcDAF12 agonist 2 and DAX1 inh-2 1.
For Cc1cc(-c2nc3ccccc3o2)c2ccccc2n1 the results were hgDAF-12 ag 1, AHR activator 105*, ssDAF12 agonist 1.2*, DAX1 inh-1 -1, hcDAF12 agonist 2, DAX1 inh-2 1, AHR act cf 135* and PXR act counter 11*.
O=C(NCC(c1ccccc1)N1CCCC1)C1CCN(C(=O)Nc2ccccc2)CC1 (stereo not drawn) was read as hgDAF-12 ag 0, ssDAF12 agonist -1, DAX1 inh-1 2, hcDAF12 agonist 1 and DAX1 inh-2 -1.
For CCC(=O)N(CCc1ccccc1)Cc1cc2cc3c(cc2[nH]c1=O)OCO3 the results were hgDAF-12 ag -1, AHR activator 92*, ssDAF12 agonist -1, DAX1 inh-1 -1, hcDAF12 agonist 0, DAX1 inh-2 2, AHR act cf 93* and PXR act counter 54*.
For Cc1cccc(-c2noc(CCCC(=O)N3CCOCC3)n2)c1 the results were hgDAF-12 ag -1, AHR activator 0, ssDAF12 agonist -1, DAX1 inh-1 0, hcDAF12 agonist -1 and DAX1 inh-2 2.
For CC1CCN(C2=C(NS(=O)(=O)c3ccccc3)C(=O)c3ccccc3C2=O)CC1 the results were hgDAF-12 ag 4, AHR activator 6, ssDAF12 agonist -1, DAX1 inh-1 0, hcDAF12 agonist 2 and DAX1 inh-2 -2.
Screening COc1cccc(C#Cc2c(C=O)n(C)c3ccccc23)c1 returned hgDAF-12 ag 6, AHR activator 110*, ssDAF12 agonist 0, DAX1 inh-1 0, hcDAF12 agonist 3, DAX1 inh-2 1, AHR act cf 130* and PXR act counter 43*.
Screening Cc1cc(Br)ccc1NC(=O)CN(C)C(=O)c1cc([N+](=O)[O-])ccc1N1CCOCC1 returned hgDAF-12 ag 1, AHR activator 92*, ssDAF12 agonist 0, DAX1 inh-1 0, hcDAF12 agonist -1, DAX1 inh-2 -2, AHR act cf 84* and PXR act counter 53*.
Screening O=C(NN=C1CCCCC1)c1cc(-c2ccccc2)n[nH]1 returned hgDAF-12 ag -1, AHR activator 121*, ssDAF12 agonist -1, DAX1 inh-1 0, hcDAF12 agonist 0, DAX1 inh-2 1, AHR act cf 44 and PXR act counter 17*.
For Cc1ccc(O)c(NC(=O)c2cccc(NC(=O)c3ccco3)c2)c1 the results were hgDAF-12 ag 2, AHR activator 104*, ssDAF12 agonist -1, DAX1 inh-1 0, hcDAF12 agonist 3, DAX1 inh-2 -1, AHR act cf 129* and PXR act counter 21*.
`CCOC(=O)[C@@]12CN(C(=O)OC(C)(C)C)CC=C1N(Cc1ccc(OC)cc1)C(=O)[C@H]2CC(=O)NCCCCc1ccccc1` gave hgDAF-12 ag -1, ssDAF12 agonist -2, DAX1 inh-1 0 and hcDAF12 agonist -3.
For Cc1ccc(OCc2cnc(Cl)s2)c(C)c1 the results were hgDAF-12 ag 2, AHR activator 0, ssDAF12 agonist -1, DAX1 inh-1 1, hcDAF12 agonist -1 and DAX1 inh-2 2.
For Cc1cc(C)c2c(N)c(C(=O)c3ccccc3)sc2n1 the results were hgDAF-12 ag 2, AHR activator 14, ssDAF12 agonist -2, DAX1 inh-1 -1 and hcDAF12 agonist -2.
CCc1nc(NCCCn2ccnc2)c2oc3ccccc3c2n1 was read as hgDAF-12 ag -1, AHR activator 109*, ssDAF12 agonist 0, DAX1 inh-1 0, hcDAF12 agonist 1, DAX1 inh-2 -1, AHR act cf 114* and PXR act counter 41*.
Cc1cc2c(NCc3ccccc3)ncnc2s1 was read as hgDAF-12 ag -7, AHR activator 1, ssDAF12 agonist -2, DAX1 inh-1 -2, hcDAF12 agonist -4 and DAX1 inh-2 -4.
Screening Cc1nn(Cc2ccccc2Cl)c2sc(C(=O)Nc3nccs3)cc12 returned hgDAF-12 ag -2, AHR activator 102*, ssDAF12 agonist -2, DAX1 inh-1 -1, hcDAF12 agonist -4, DAX1 inh-2 -1, AHR act cf 119* and PXR act counter 99*.
`C=CCn1c(=N)n(CC(=O)c2cccc([N+](=O)[O-])c2)c2ccccc21` gave hgDAF-12 ag 4, AHR activator 85*, ssDAF12 agonist -1, DAX1 inh-1 1, hcDAF12 agonist -1, DAX1 inh-2 -2, AHR act cf 128* and PXR act counter 58*.
CCCCOC1CC(c2ccc(OCc3ccc(OC)cc3)c(OC)c2)N(C)O1 (stereo not drawn) was read as hgDAF-12 ag -1, AHR activator -2, ssDAF12 agonist -1, DAX1 inh-1 0, hcDAF12 agonist -1 and DAX1 inh-2 -1.
For O=S(=O)(Cc1ccccc1)N1CCCc2ccccc21 the results were hgDAF-12 ag 1, AHR activator 125*, ssDAF12 agonist -1, DAX1 inh-1 0, hcDAF12 agonist 0, DAX1 inh-2 1, AHR act cf 114* and PXR act counter 80*.
CC1=CCC2C(=O)N(c3ccc(C)c(Br)c3)C(=O)C2C1 (stereo not drawn) was read as hgDAF-12 ag -2, AHR activator 90*, ssDAF12 agonist -1, DAX1 inh-1 0, hcDAF12 agonist -3, DAX1 inh-2 1, AHR act cf 3 and PXR act counter 87*.
c1cn(CCCNc2ncnc3sc4c(c23)CCC4)cn1 was read as hgDAF-12 ag -1, AHR activator 128*, ssDAF12 agonist -1, DAX1 inh-1 0, hcDAF12 agonist -2, DAX1 inh-2 0, AHR act cf 92* and PXR act counter 18*.
For Cc1ccc(NC(=O)Cc2nc(COC(=O)c3c(F)cccc3Cl)cs2)cc1 the results were hgDAF-12 ag 0, AHR activator 1, ssDAF12 agonist -1, DAX1 inh-1 -1, hcDAF12 agonist -1 and DAX1 inh-2 -1.
Screening CC(=O)Oc1cccc(NC(=O)c2cccc(C(=O)Nc3cccc(OC(C)=O)c3)c2)c1 returned hgDAF-12 ag 0, AHR activator 4, ssDAF12 agonist -1, DAX1 inh-1 -1, hcDAF12 agonist -1 and DAX1 inh-2 0.
`CCCN1C(=O)c2cc(C(=O)Nc3ccccc3OC)ccc2C1Nc1ccccc1OC` (stereo not drawn) gave hgDAF-12 ag 2, AHR activator 94*, ssDAF12 agonist -1, DAX1 inh-1 0, hcDAF12 agonist 0, DAX1 inh-2 -1, AHR act cf 65* and PXR act counter 72*.
For OCCNCc1cc(Br)ccc1OCc1ccccc1Cl the results were hgDAF-12 ag -2, AHR activator 119*, ssDAF12 agonist -2, DAX1 inh-1 -1, hcDAF12 agonist -3, DAX1 inh-2 -1, AHR act cf 85* and PXR act counter 40*.

Screens: PubChem BioAssay, The Scripps Research Institute Molecular Screening Center
